Screen size: about 200,000 compounds; about 3,000 (1.5%) were called active. The full list was thinned out, with actives kept by preference. Unmarked numbers belong to inactive results.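 How the source made its calls: active means inhibition above about 50% when tested at 10 µM (limit read from the data); inactive means the rest.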
What follows are molecules tested against Luciferin 4-monooxygenase (Photinus pyralis) (UniProt P08659) (assay: inhibition of purified FLuc reporter enzyme – biochemical, luminescence, ATPLite, artefact control for luciferase-based inhibitor screens, primary screen (AID 1006)). Conditions: ATPLite firefly luciferase biochemical luminescence, 10 min; at 10 µM; active compounds read high.
Chain of Luciferin 4-monooxygenase (Photinus pyralis) (P08659 whole entry, looked up): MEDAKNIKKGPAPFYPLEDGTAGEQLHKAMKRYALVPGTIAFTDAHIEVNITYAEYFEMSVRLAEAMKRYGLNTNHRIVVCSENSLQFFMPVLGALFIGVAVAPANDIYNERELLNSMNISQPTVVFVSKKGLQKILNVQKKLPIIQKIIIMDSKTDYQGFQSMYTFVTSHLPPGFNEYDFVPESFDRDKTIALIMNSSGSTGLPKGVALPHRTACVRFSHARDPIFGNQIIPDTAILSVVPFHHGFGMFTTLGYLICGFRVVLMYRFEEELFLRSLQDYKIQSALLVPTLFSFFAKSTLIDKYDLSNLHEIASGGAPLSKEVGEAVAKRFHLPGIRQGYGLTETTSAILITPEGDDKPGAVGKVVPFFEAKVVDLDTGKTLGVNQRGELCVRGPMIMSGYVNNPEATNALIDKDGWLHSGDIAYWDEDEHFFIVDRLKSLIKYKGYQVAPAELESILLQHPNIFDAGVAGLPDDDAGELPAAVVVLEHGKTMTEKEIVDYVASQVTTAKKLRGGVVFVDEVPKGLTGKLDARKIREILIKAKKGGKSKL
For `Cc1cc(C)nc(NC(=O)c2cccc([N+](=O)[O-])c2)c1`, the inhibition was 0.2%.
In the case of `CN1CCN(C(=O)CCc2nc(-c3ccc(Cl)cc3)no2)CC1`, the inhibition is reported as -4.7%.
With `Cc1noc(NS(=O)(=O)c2ccc(N/C=C/C(=O)c3ccccc3)cc2)c1C` the inhibition was -2.7%.
With `COc1ccccc1C(=O)Nn1c(-c2cccs2)nc2ccccc2c1=O` the inhibition was -0.5%.
In the case of `CCc1nnc(NC(=O)c2cccs2)s1`, the inhibition is reported as 6.9%.
`Cc1occc1C(=O)Nc1nnc(C2CCCCC2)s1` showed an inhibition of -4%.
With `O=C(O)c1ccc(/C=N/NC(=O)c2ccc(Br)cc2)cc1` the inhibition was 15.3%.
`CCCCOc1ccc(N(CC(=O)NC(C)C)C(=O)CCC(=O)Nc2ccccn2)cc1` gave an inhibition of -9.9%.
In the case of `COc1ccc(C(=O)NCc2cn3ccccc3n2)cc1`, the inhibition is reported as -1.1%.
Molecule `O=C(O)c1ccc2c(c1)C(=O)N(c1ccc(/C=C/C(=O)c3ccccc3)cc1)C2=O` has an inhibition of -0.5%.
`COc1ccc2oc(-c3cccc(NC(=O)CSc4ccc(Cl)cc4)c3)nc2c1` was tested, and the inhibition was 3%.
With `CNC(=O)COC(=O)c1cc(-c2ccc(OC)cc2)nc2ccccc12` the inhibition was 54.2% (active).
In the case of `COc1ccc(OC)c(N=Cc2c(O)[nH]c3ccccc23)c1`, the inhibition is reported as 0.1%.
With `O=C1COc2ccc(C(=O)COC(=O)C3CC(O)CN3S(=O)(=O)c3ccc(Cl)cc3)cc2N1` (stereo unspecified) the inhibition was 29.8%.
`Cc1ccc(-c2cc(C(F)(F)F)n3ncc(C(=O)N4CCCCC4c4cccnc4)c3n2)cc1` (stereo unspecified) showed an inhibition of -6.3%.
Work on `CC(=O)c1sc(N/N=C\c2ccc(C)cc2)nc1C` yielded an inhibition of -5.2%.
`O=C(O)CCCCOn1ccnc1` showed an inhibition of 0.6%.
Work on `C/C(=N\Nc1ncc(Cl)cc1Cl)c1ccc(S(=O)(=O)NCc2ccco2)cc1` yielded an inhibition of 2%.
`COc1ccc(-c2csc(Cc3nc(O)cs3)n2)cc1` gave an inhibition of 4.6%.
Molecule `Cc1cccc(C)c1NC(=O)C1(C)c2cccc[n+]2CC(=O)N1Cc1cccs1` (stereo unspecified) has an inhibition of 0.5%.
In the case of `OCCNCCOc1ccc(Cl)c(Cl)c1`, the inhibition is reported as 0.7%.
`Cc1ccc(N2CCN(C3=NC(=O)/C(=C\c4cccs4)S3)CC2)cc1` gave an inhibition of -3.4%.
With `COc1cccc(/C(C)=N/Nc2ncc(Cl)cc2Cl)c1` the inhibition was 4.4%.
`CCOc1ccc(OCc2cccc(C(=O)N(CC)CC)c2)cc1` was tested, and the inhibition was 68% (active).
For `COc1cccc(-c2nc3cc(C)ccc3o2)c1`, the inhibition was 82.8% (active).
`COc1ccc(/C=C/C(=O)Nc2ccc(C34CC5CC(CC(O)(C5)C3)C4)cc2)cc1OC` was tested, and the inhibition was 57.2% (active).
With `O=C(CSc1ccc(/C=N/NC(=O)c2cccc(F)c2)o1)Nc1ccccc1` the inhibition was 3.7%.
`COc1ccc(/C=C2\CCc3ccccc3C2=O)c(OC)c1OC` was tested, and the inhibition was 1.1%.
`C/C(=N\Nc1ncc(Cl)cc1Cl)c1cccs1` was tested, and the inhibition was 57.2% (active).
Work on `COc1ccc(-n2nnnc2SCC(=O)Nc2ccccc2)cc1` yielded an inhibition of -8%.
With `Cn1c(N)cc(-c2ccc(F)cc2)c(C#N)c1=O` the inhibition was -3.4%.
`CC(=O)c1sc(NC(=O)c2cccc3ccccc23)nc1C` gave an inhibition of -4.9%.
With `Cc1nnc(SC(C(=O)Nc2cc(Cl)cc(Cl)c2)c2ccccc2)[nH]c1=O` (stereo unspecified) the inhibition was -3.6%.
`O=c1c2c(nc3n1CCCCC3)sc1c(O)cccc12` was tested, and the inhibition was 60.4% (active).
`COC(=O)c1nc2ccccc2s1` gave an inhibition of -1.8%.
For `CCN(CC)c1ccc(C(=O)N/N=C/c2ccc(N3CCOCC3)cc2)cc1`, the inhibition was -7%.
In the case of `O=C(Oc1ccc([N+](=O)[O-])cc1)c1ccc2ccccc2n1`, the inhibition is reported as 41.6%.
For `Cc1noc(C)c1S(=O)(=O)N(C)Cc1ccccc1`, the inhibition was -6.5%.
In the case of `Cc1cccc(NC(=O)/C=C/c2ccc3c(c2)OCO3)n1`, the inhibition is reported as 89.3% (active).
`CCCc1nnc(NC(=O)c2cc(OC)cc(OC)c2)s1` showed an inhibition of -1.1%.
`CCNC(=O)CC1C(=O)N(c2ccc(F)cc2)C(=O)N1CCc1sccc1C` (stereo unspecified) showed an inhibition of -3.3%.
With `C=CCc1cccc2cc(C(=O)Nc3ccc(NC(C)=O)cc3)c(=O)oc12` the inhibition was -2.7%.
`CCc1ccc(-c2cc(C(=O)NN3CCN(C)CC3)c3ccccc3n2)cc1` was tested, and the inhibition was 63% (active).
`COc1ccc(OC)c(-n2c(=S)[nH]c3cc(C(=O)N4CCCCC4)ccc3c2=O)c1` was tested, and the inhibition was -6.8%.
In the case of `CNC(=O)NC(=O)C(OC(=O)c1cccc(S(=O)(=O)N2CCCCC2)c1)c1ccccc1` (stereo unspecified), the inhibition is reported as -3.2%.
For `CNC(=O)COc1ccc(S(=O)(=O)Nc2ccccc2)cc1`, the inhibition was -6.9%.
With `CCCC(=O)Nc1ccc(C(=O)N/N=C/c2ccc[nH]2)cc1` the inhibition was -1.8%.
In the case of `COc1ccc(C(=S)Nc2ccccc2)cc1`, the inhibition is reported as 8.7%.
`COc1ccccc1-n1ccnc1SCC(=O)NC(C)(C)C` gave an inhibition of -7.3%.
With `O=C(Cc1cccs1)Nc1nnc(C2CC2)s1` the inhibition was -1.8%.
With `CCc1ccc(OCC(=O)OCC(=O)c2c(N)n(C)c(=O)n(C)c2=O)cc1` the inhibition was -11.1%.
Molecule `Cc1ccc(Cn2ccc(NC(=O)c3cc(C(C)C)on3)n2)cc1` has an inhibition of 0%.
`O=C(Nc1nc2ccccc2s1)c1ccc2c(c1)OCO2` was tested, and the inhibition was 83.9% (active).
`COc1ccc(C(=O)Nc2ccc(S(=O)(=O)NC(C)C)cc2)cc1` was tested, and the inhibition was -3.1%.
Work on `Cc1cc(C)nc(/N=C2\NC(=O)CC(C(=O)O)N2c2ccc(Cl)cc2Cl)n1` (stereo unspecified) yielded an inhibition of -5.6%.
Molecule `COc1cccc(-c2ccc(SCC(=O)N3CCN(c4ccccc4)CC3)nn2)c1` has an inhibition of -6.1%.
`Cc1cc2ccccn2c1C(=O)c1cccc(S(=O)(=O)N2CCOCC2)c1` gave an inhibition of 4.2%.
Work on `O=C(NC(Cc1c[nH]c2ccccc12)C(=O)O)/C(=C/c1ccco1)NC(=O)c1ccccc1` (stereo unspecified) yielded an inhibition of -0.6%.
Work on `Cc1ccc2nc(-c3ccccc3)cc(C(=O)O)c2c1` yielded an inhibition of 15.5%.
`CCOc1ccc2nc(Nc3nc4ccc(NC(C)=O)cc4s3)sc2c1` showed an inhibition of 8.7%.
`O=C(CC1CCCCC1)NCc1ccc(F)cc1` was tested, and the inhibition was -3.7%.
For `O=C(N/N=C/c1ccc(OCC2COCCO2)cc1)c1ccc(Br)cc1` (stereo unspecified), the inhibition was 2.2%.
`CCCCOC(=O)c1[nH]c(C)c(C(=O)OC)c1C` was tested, and the inhibition was 15.4%.
`Cc1cc(/C=C2\SC(=Nc3ccc(N4CCOCC4)cc3)N(C)C2=O)c(C)n1-c1cccnc1` gave an inhibition of -0.4%.
`CC(C)(C)C1CCC(C(=O)Nc2cccnc2)CC1` (stereo unspecified) gave an inhibition of -3.4%.
Work on `CC(=O)c1ccc(N2CCN(S(=O)(=O)c3c(C)[nH]c(=O)[nH]c3=O)CC2)cc1` yielded an inhibition of -3%.
Molecule `COc1ccc(-c2ccnc(SCC(=O)N3CCOCC3)n2)cc1` has an inhibition of -3.4%.
For `Cc1cc(C(=O)N/N=C/c2ccc(N3CCOCC3)cc2)c(C)o1`, the inhibition was 50.7% (active).
`CCC(=O)Oc1cccc(C(=O)Nc2ccc(-c3nnc(-c4ccco4)o3)cc2)c1` showed an inhibition of -4.9%.
Molecule `O=C(Cc1ccc(F)cc1)N1CCN=C1SCc1cccc([N+](=O)[O-])c1` has an inhibition of -8.2%.
With `O=C(Nc1ccn(Cc2ccccc2)n1)c1cccc(F)c1` the inhibition was 64.2% (active).
`C/C(=N\N=C(N)N)c1ccc(Cl)cc1` showed an inhibition of -7.1%.
For `O=C(Nc1ccn(Cc2ccccc2)n1)c1n[nH]c([N+](=O)[O-])c1Cl`, the inhibition was 83% (active).
Molecule `O=C(CCC(=O)N1CCCC1)Nc1ccc([N+](=O)[O-])cc1` has an inhibition of -1.6%.
`COc1cccc2sc(NNC(=O)c3nc4ccccc4s3)nc12` showed an inhibition of -1.8%.
`COc1cc(CNC2CCCCC2)c(Br)cc1OC1CCCC1` showed an inhibition of -3.7%.
For `CCOc1ccc2nc(SC(CC)C(=O)Nc3cc(C)on3)sc2c1` (stereo unspecified), the inhibition was -3.8%.
`Cc1ccc(OCCCC(=O)NC(C)c2ccccc2)c(C)c1` (stereo unspecified) showed an inhibition of -1%.
`COc1cccc(/C=C/C(=O)Nc2ccc3c(c2)OCCO3)c1` was tested, and the inhibition was 86.5% (active).
With `S=C(c1ccc(-c2ccccc2)o1)N1CCCCC1` the inhibition was 83.4% (active).
In the case of `COc1cccc(/C=N/NC(=O)c2[nH]nc3c2CCc2ccccc2-3)c1O`, the inhibition is reported as 28.9%.
With `CCOc1ccc(C(=O)Nc2ccncc2)cc1` the inhibition was 11.8%.
Molecule `N#Cc1ccc(N2Cc3ccccc3/C2=N/C(=O)Nc2ccc(Cl)cc2)cc1` has an inhibition of -4.6%.
`CCCCc1cc(=O)oc2cc(C)cc(OCc3nn[nH]n3)c12` was tested, and the inhibition was -6.7%.
For `CCc1ccc(NC(=O)C(=O)N/N=C(\C)CC(=O)NCCOC)cc1`, the inhibition was 10.5%.
Work on `Cc1ccsc1C(=O)OCC(=O)c1cc2ccccc2o1` yielded an inhibition of 1.6%.
`COc1ccc(Nc2nc(NCc3ccco3)nc(N/N=C/c3ccccc3Cl)n2)cc1` gave an inhibition of -1.1%.
`CCOC(=O)c1sc(NC(=O)CSc2nc(O)c(Cc3ccccc3)c(=O)[nH]2)nc1C` was tested, and the inhibition was 72.8% (active).
For `COc1ccc(NC(=S)N2N=CCC2c2ccccc2)cc1` (stereo unspecified), the inhibition was 65.3% (active).
In the case of `COc1ccc(-c2cn3cccnc3n2)cc1`, the inhibition is reported as 59.3% (active).
For `O=C(C1=C[C@H](c2coc3ccccc3c2=O)C[C@H](OCc2ccc(CO)cc2)O1)N1CCN(Cc2ccccc2)CC1`, the inhibition was -6.2%.
With `O=C(Nc1ccccc1)Nc1nc2ccccc2s1` the inhibition was 52.9% (active).
`COc1ccc(NC(=O)c2ccc(C#CC(C)(C)O)cc2)cc1` gave an inhibition of 5.6%.
`CN(C(=O)c1ccccn1)c1nnc(-c2ccccn2)s1` was tested, and the inhibition was 55.5% (active).
For `Cc1ccc(CCCOC(=O)C[N+]2(C)CCCCC2)cc1`, the inhibition was -3.7%.
In the case of `CCOC(=O)C(C)Sc1nc2ccccc2c(=O)n1CC1CCCCC1` (stereo unspecified), the inhibition is reported as 1.4%.

Source: PubChem BioAssay AID1006 (Sanford-Burnham Center for Chemical Genomics, 2008)
